Source: PubChem
D1 PAM – Potentiators of Human D1 Dopamine Receptor: qHTS; D(1A) dopamine receptor (Homo sapiens), P21728; HEK293 TREx D1 cells, calcium flux, dopamine EC20 potentiation; potentiation, % at 10 µM; hit rate 0.036% among 360,000; in the data active = potentiation above about 30%
D1 antag – Antagonist of Human D 1 Dopamine Receptor: qHTS | activity change, negative = inhibition, % at 10 µM | D(1A) dopamine receptor (Homo sapiens), P21728 | hit rate 3.2% among 360,000 | AID 504652, 2011 | HEK293 TREx D1 cells, calcium flux, dopamine EC80; active compounds read low; in the data active = activity change below about -30%
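Compound effects on dopamine-evoked calcium signalling were measured in tetracycline-induced HEK293 Trex D1 cells. Dopamine at EC80 followed a 180 s compound pre-read, and fluorescence was tracked kinetically for 180 s more.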
D1 agonist – Allosteric Agonists of the Human D1 Dopamine Receptor: qHTS | hit rate 1% among 360,000 | D(1A) dopamine receptor (Homo sapiens), P21728 | HEK293 T-REx D1 cells, calcium flux, agonist mode | AID 504660, 2011 | activation, % at 2 µM; in the data active = activation above about 30%
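Inducible HEK293 T-REx D1 cells, force-coupled to calcium signalling, were plated at 4000 cells/well with tetracycline and held overnight at 30 C. After no-wash calcium dye loading, compound-evoked calcium rise over 180 s flagged agonists.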
TRHR agonist-1 – qHTS for Small Molecule Agonists and Allosteric Enhancers of Human TRH Receptor: Primary Screen for Agonists. Thyrotropin-releasing hormone receptor (Homo sapiens), P34981. TRHR cells, calcium flux fluo-8, FDSS agonist mode. activation, % at 2 µM. hit rate 0.18% among 360,000; in the data active = activation above about 30%
Target sequence (P34981 whole entry, looked up): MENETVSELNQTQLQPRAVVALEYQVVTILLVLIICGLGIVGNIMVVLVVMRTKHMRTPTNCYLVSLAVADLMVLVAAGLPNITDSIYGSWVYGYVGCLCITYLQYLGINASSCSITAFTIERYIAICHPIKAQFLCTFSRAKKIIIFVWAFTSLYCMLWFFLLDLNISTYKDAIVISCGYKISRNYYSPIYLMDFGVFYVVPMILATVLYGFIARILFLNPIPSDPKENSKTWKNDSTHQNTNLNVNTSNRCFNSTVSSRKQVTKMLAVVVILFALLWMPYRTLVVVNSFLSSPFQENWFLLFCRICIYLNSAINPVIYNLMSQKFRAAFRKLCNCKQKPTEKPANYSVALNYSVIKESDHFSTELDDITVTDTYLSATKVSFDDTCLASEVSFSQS
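Steps: seed TRHR cells overnight; add fluo-8 no-wash Ca dye, RT 30 min–1.5 h; record 10 s baseline; pin-transfer compounds; monitor fluorescence 1 cycle/s for the agonist window. Calcium increases flag candidate agonists.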
TRHR enhancer-1 – qHTS for Small Molecule Agonists and Allosteric Enhancers of Human TRH Receptor: Primary Screen for Enhancers. hit rate 0.66% among 360,000. TRHR cells, fluo-8 calcium fluorescence, EC20 TRH enhancement. Thyrotropin-releasing hormone receptor (Homo sapiens), P34981. enhancement, % at 2 µM; in the data active = enhancement above about 30%
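Enhancer read-out: after compound pinning and an initial kinetic agonist-mode read, an EC20 of TRH (10 nM final) was injected and fluo-8 calcium signal (Ex 480/Em 530) followed at 1 s/cycle for 100 cycles in TRHR-expressing cells.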
TRHR enhancer-2 – qHTS for Small Molecule Agonists and Allosteric Enhancers of Human TRH Receptor: Confirmation Screen for Enhancers. shares compounds with TRHR enhancer-1. TRH receptor cell assay, enhancer confirmation qHTS. activity change, negative = inhibition, % at 46.1 µM. 970 tested, under 10 active. AID 493076, 2011;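 note: compound effect scored on response to added TRH at EC20 of 10 nM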
TRHR agonist-2 – qHTS for Small Molecule Agonists and Allosteric Enhancers of Human TRH Receptor: Confirmation Screen for Agonists; shares compounds with TRHR enhancer-1; TRHR-expressing cells, agonist activation read-out; Potency, µM (highest dose often 46.1 µM), actives largely listed as activators; hit rate 8% among 970; note: nearly all actives have a fitted effect of over 75% in size
Numbers stand for hits; i = inactive; ? = inconclusive; nt = not tested or not shown. Rows were chosen to be rich in hits. Some 4.7% of all compounds tested hit in one or more screens of this group. Unless noted, calls come from the whole dose curve; as a rule, active = well fitted curve in the direction sought with a large enough effect; inconclusive = small, poorly fitted or top-dose-only effect, or another doubt; inactive = no such curve, though single readings can be large; an effect the other way counts as inactive or inconclusive.

SMILES	D1 PAM	D1 antag	D1 agonist	TRHR agonist-1	TRHR enhancer-1	TRHR enhancer-2	TRHR agonist-2
O=[N+]([O-])c1cccc(N=Cc2sc3ccccc3c2O)c1	i	i	i	i	43	i	i
COc1ccccc1N1CCN(C(=O)CSc2nc3ccccc3nc2N2CCC(C)CC2)CC1	i	i	i	i	53.7	i	i
O=C(CC1SC(=Nc2ccc(O)cc2)NC1=O)Nc1ccccc1 (stereo not drawn)	i	i	i	i	53	i	i
CCOc1ccccc1NC(=O)C1CC(=O)n2ncnc2N1 (stereo not drawn)	i	i	i	i	48	i	i
COc1ccc(C(=O)NNC(=O)c2cccc(F)c2)cc1	i	i	i	i	45	i	i
COc1ccc(CN(C(=O)COc2ccccc2OC)C2CCS(=O)(=O)C2)cc1 (stereo not drawn)	i	i	i	i	i	nt	nt
CCCC1CCC(C(=O)Nn2c(C)nc3ccccc3c2=O)CC1 (stereo not drawn)	i	i	i	i	45	i	i
CC(=O)Nc1cc2c(nc1C)nc(C)n2Cc1ccc(Br)cc1	i	i	i	i	46	i	i
CCC1CCCCN1CCCNC(=O)c1cn(CC)c2ccc(S(=O)(=O)N3CCc4ccccc4C3)cc2c1=O (stereo not drawn)	i	i	i	i	51	i	i
Cc1ccc(CNC(=O)CCc2c(C)nc3c(-c4ccc(F)cc4)c(C)nn3c2C)cc1	i	i	i	i	i	nt	nt
CC(=O)Nc1ccccc1-c1nn[nH]n1	i	i	i	44	i	i	i
COc1cccc(C2CC(c3ccc(NS(C)(=O)=O)cc3)=NN2C(=O)c2ccccc2)c1OC (stereo not drawn)	i	i	i	i	50	i	i
CC(C)(C)c1ccc(C(=O)Nc2cccc([N+](=O)[O-])c2)cc1	i	i	i	i	i	nt	nt
Fc1ccccc1Nc1n[nH]c(=S)s1	i	i	i	i	i	nt	nt
CCCn1c(=O)c2sccc2n2c(CCCC(=O)Nc3cccc(CC)c3)nnc12	i	i	i	i	i	nt	nt
CCN1CCN(C(=O)c2ccc3c(c2)N(Cc2cccc(Cl)c2)C(=O)c2ccccc2S3(=O)=O)CC1	i	i	i	i	i	nt	nt
Cc1cccc(NC(=O)c2cc(S(=O)(=O)N3CCc4ccccc43)cn2C)c1	i	i	i	i	i	nt	nt
CCOc1ccc(NC(=O)Nc2nc3ccc(S(C)(=O)=O)cc3s2)cc1	i	i	i	i	58.2	i	i
CCc1ccc(NC(=S)N2CCN(C)CC2)cc1	i	i	i	i	58.3	i	i
COc1ccc(NC(=O)c2ccc3ccccc3c2)cc1	i	i	i	i	54	i	i
Brc1ccc(-c2cc3c(N4CCN(c5ccccc5)CC4)nccn3n2)cc1	i	i	i	i	i	nt	nt
CSc1nnc(N2C(=O)C(O)=C(C(=O)c3ccco3)C2c2ccccc2)s1 (stereo not drawn)	i	i	100	i	i	i	i
COc1ccc2ccccc2c1CNC(C)CCc1ccccc1 (stereo not drawn)	i	i	i	i	i	nt	nt
COc1ccc(NC(=O)c2ccc3c(=O)n4c(nc3c2)CCCCC4)cc1	i	i	i	i	76	i	i
CCN(CC)CCCN1C(=O)C2C(C(=O)Nc3ccc(C(C)C)cc3)C3C=CC2(O3)C1C(=O)NC1CCCCC1 (stereo not drawn)	i	i	i	i	i	nt	nt
SMILES	D1 PAM	D1 antag	D1 agonist	TRHR agonist-1	TRHR enhancer-1	TRHR enhancer-2	TRHR agonist-2
COc1ccccc1CNC(=O)CN1C(=O)COc2ccc(S(=O)(=O)Nc3ccccc3)cc21	i	i	i	i	i	nt	nt
CCc1ccc(NC(=O)C[n+]2cc(-c3ccc(C)cc3)n3c2CCC3)cc1	i	i	i	i	42.1	i	i
COc1ccc(-n2c(O)c(C=Nc3ccccc3)c3ccccc3c2=O)cc1	i	i	i	i	i	nt	nt
CC(C)C(=O)Nc1nnc(NC(=S)Nc2ccccc2)s1	i	i	i	i	50	i	i
O=C(NCc1ccc2c(c1)OCO2)C1CCN(c2nccc(C(F)(F)F)n2)CC1	i	i	i	i	i	nt	nt
O=S(=O)(Nc1ncnc2c1oc1ccccc12)c1ccc(Cl)s1	i	i	i	i	51	i	i
COc1ccc(-c2csc(Nc3ccccc3)[n+]2CC(O)c2ccc([N+](=O)[O-])cc2)cc1 (stereo not drawn)	i	i	i	i	i	nt	nt
COc1ccc(NC(=O)CN(c2cc(C)cc(C)c2)S(=O)(=O)c2c(C)noc2C)cc1Cl	i	i	i	i	i	nt	nt
CN1CCN(c2ccc(S(=O)(=O)N3CCCCC3)cc2N)CC1	i	i	i	i	60	i	i
COc1cc(/C=C\C(=O)O)cc(S(=O)(=O)N2CCCCCC2)c1OC	i	i	i	i	i	nt	nt
CCc1ccc(NC(=O)C(=O)NCC(c2ccc3c(c2)OCO3)N2CCN(C)CC2)cc1 (stereo not drawn)	i	i	i	i	i	nt	nt
COc1ccc(CCNC(=O)C(=O)NCC2OCCN2S(=O)(=O)c2ccc3c(c2)OCCO3)cc1 (stereo not drawn)	i	i	i	i	i	nt	nt
CCCCCCc1cc2cc(C(=O)Nc3ccccc3)c(=O)oc2cc1O	i	i	i	30	i	i	i
COc1ccc(C(C)(C)C)cc1NC(=O)c1ccc[n+]([O-])c1	i	i	i	i	53.2	i	i
Cn1c(C(=O)N2CCC(C(N)=O)CC2)cc2cc(Cl)ccc21	i	i	i	i	57	i	i
CCCCn1nnnc1SCC(=O)Nc1ccc(N(C)C)cc1	i	i	i	i	54	i	i
Cc1ccc2c(c1)-c1c(c(C(=O)NCCc3ccccc3)nn1C)CS2	i	i	i	i	i	nt	nt
Cc1ccc(CNCc2ccccc2Cl)s1	i	i	i	i	i	nt	nt
O=S(=O)(NC(=S)NC1CCCCC1)c1ccc(Br)cc1	i	i	i	i	i	nt	nt
CCC(CC)NC(=O)CSc1ccc(S(=O)(=O)N2CCCCC2)cn1	i	i	i	i	i	nt	nt
C[n+]1cn(CC(O)COCc2ccccc2)c2ccccc21 (stereo not drawn)	i	i	i	i	53	i	i
Cc1cc(F)ccc1NC(=O)C(C(C)C)N1Cc2ccccc2C1=O (stereo not drawn)	i	i	i	i	i	nt	nt
CCOC(=O)C1CCCN(c2nc3ccccc3nc2C(C#N)C(=O)OC(C)C)C1 (stereo not drawn)	i	i	i	42	i	i	?
